# In PubChem BioAssay AID1159580 (chemical genetic matrix, 2015):
# Screen size: about 5,500 compounds; about 2,000 (36%) were called active. About 18% were inconclusive and are not listed. The list shows a part of the results. Unmarked numbers belong to inactive results. No stated cut-off is given here; in the data, active means normalized growth mostly below about 0.91 (no sharp cut-off); inconclusive means no clear call, values can overlap the other calls; inactive means mostly above about 0.92.
# Assay: chemical genetic growth profiling, strain panel (AID 1159580);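 further: tested at 20 µM; growth read once vehicle control cultures reached saturation at 30 °C; 1 = growth at the plate median or of vehicle wells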
# Details: S. cerevisiae deletion strains, growth OD
# [1] = locus YAL013W, strain DEP1, stronger effect = lower value
# [2] = locus YBR229C, strain ROT2, stronger effect = lower value
# [3] = locus YDL101C, strain DUN1, stronger effect = lower value
# [4] = locus YDR150W, strain NUM1, stronger effect = lower value
# [5] = locus YEL061C, strain CIN8, stronger effect = lower value
# [6] = locus YGR078C, strain PAC10, stronger effect = lower value
# [7] = locus YHR030C, strain SLT2, stronger effect = lower value
# [8] = locus YHR087W, strain rtc3, stronger effect = lower value
# [9] = locus YJR043C, strain POL32, stronger effect = lower value
# [10] = locus YJR075W, strain HOC1, stronger effect = lower value
# [11] = locus YLR039C, strain RIC1, stronger effect = lower value
# [12] = locus YLR058C, strain SHM2 (second series), stronger effect = lower value
# [13] = locus YLR085C, strain ARP6, stronger effect = lower value
# [14] = locus YLR262C, strain YPT6, stronger effect = lower value
# [15] = locus YML094W, strain GIM5, stronger effect = lower value
# [16] = locus YMR219W, strain ESC1, stronger effect = lower value
# [17] = locus YMR263W, strain SAP30, stronger effect = lower value
# [18] = locus YNL153C, strain GIM3, stronger effect = lower value
# [19] = locus YNL298W, strain CLA4 (second series), stronger effect = lower value
# [20] = locus YNL322C, strain KRE1, stronger effect = lower value
# [21] = locus YNR030W, strain Alg12, stronger effect = lower value
# [22] = locus YPL055C, strain LGE1, stronger effect = lower value
# [23] = locus YPL241C, strain CIN2, stronger effect = lower value
# [24] = locus YPR135W, strain CTF4, stronger effect = lower value
# [25] = locus YAR019C, strain CDC15, stronger effect = lower value
# [26] = locus YBL105C, strain PKC1, stronger effect = lower value
# [27] = locus YBR135W, strain CKS1, stronger effect = lower value
# [28] = locus YBR136W, strain MEC1, stronger effect = lower value
# [29] = locus YBR160W, strain CDC28, stronger effect = lower value
# [30] = locus YDL017W, strain CDC7, stronger effect = lower value
# [31] = locus YDL028C, strain MPS1, stronger effect = lower value
# [32] = locus YDL108W, strain KIN28, stronger effect = lower value
# [33] = locus YDL132W, strain cdc53, stronger effect = lower value
# [34] = locus YDL214C, strain PRR2, stronger effect = lower value
# [35] = locus YDR052C, strain DBF4, stronger effect = lower value
# [36] = locus YDR054C, strain cdc34, stronger effect = lower value
# [37] = locus YDR226W, strain ADK1, stronger effect = lower value
# [38] = locus YDR477W, strain SNF1, stronger effect = lower value
# [39] = locus YER123W, strain YCK3, stronger effect = lower value
# [40] = locus YER133W, strain GLC7, stronger effect = lower value
# [41] = locus YFL009W, strain cdc4, stronger effect = lower value
# [42] = locus YFR003C, strain YPI1, stronger effect = lower value
# [43] = locus YFR019W, strain FAB1, stronger effect = lower value
# [44] = locus YFR028C, strain CDC14, stronger effect = lower value
# [45] = locus YGR040W, strain KSS1, stronger effect = lower value
# [46] = locus YGR052W, strain FMP48, stronger effect = lower value
# [47] = locus YGR092W, strain DBF2, stronger effect = lower value
# [48] = locus YHR079C, strain IRE1, stronger effect = lower value
# [49] = locus YHR082C, strain KSP1, stronger effect = lower value
# [50] = locus YHR205W, strain SCH9, stronger effect = lower value
# [51] = locus YIL147C, strain SLN1, stronger effect = lower value
# [52] = locus YJL095W, strain BCK1, stronger effect = lower value
# [53] = locus YJL128C, strain PBS2, stronger effect = lower value
# [54] = locus YJL157C, strain FAR1, stronger effect = lower value
# [55] = locus YJR016C, strain ILV3, stronger effect = lower value
# [56] = locus YJR066W, strain TOR1 (second series), stronger effect = lower value
# [57] = locus YJR066W, strain TOR1, stronger effect = lower value
# [58] = locus YKL048C, strain ELM1, stronger effect = lower value
# [59] = locus YKL067W, strain YNK1, stronger effect = lower value
# [60] = locus YKL193C, strain SDS22, stronger effect = lower value
# [61] = locus YKL203C, strain TOR2, stronger effect = lower value
# [62] = locus YLR113W, strain HOG1, stronger effect = lower value
# [63] = locus YLR133W, strain CKI1, stronger effect = lower value
# [64] = locus YLR403W, strain SFP1, stronger effect = lower value
# [65] = locus YML070W, strain DAK1, stronger effect = lower value
# [66] = locus YMR001C, strain CDC5, stronger effect = lower value
# [67] = locus YMR205C, strain PFK2 (second series), stronger effect = lower value
# [68] = locus YMR277W, strain FCP1, stronger effect = lower value
# [69] = locus YNL006W, strain LST8, stronger effect = lower value
# [70] = locus YNL020C, strain ARK1, stronger effect = lower value
# [71] = locus YNL183C, strain NPR1, stronger effect = lower value
# [72] = locus YNL207W, strain RIO2, stronger effect = lower value
# [73] = locus YNL222W, strain SSU72, stronger effect = lower value
# [74] = locus YNL307C, strain MCK1 (second series), stronger effect = lower value
# [75] = locus YOL136C, strain PFK27, stronger effect = lower value
# [76] = locus YOR061W, strain CKA2, stronger effect = lower value
# [77] = locus YOR119C, strain RIO1, stronger effect = lower value
# [78] = locus YOR231W, strain MKK1, stronger effect = lower value
# [79] = locus YOR329C, strain SCD5, stronger effect = lower value
# [80] = locus YPL031C, strain PHO85, stronger effect = lower value
# [81] = locus YPL153C, strain RAD53, stronger effect = lower value
# [82] = locus YPL204W, strain HRR25, stronger effect = lower value
# [83] = locus YPL209C, strain IPL1, stronger effect = lower value
# [84] = locus YPL256C, strain CLN2, stronger effect = lower value
# [85] = locus YPR025C, strain CCL1, stronger effect = lower value
# [86] = locus YPR106W, strain ISR1, stronger effect = lower value
# [87] = locus YPR111W, strain DBF20, stronger effect = lower value
# [88] = strain NNK1, stronger effect = lower value
# [89] = strain TSCII, stronger effect = lower value
compound,measurement,setting,value
CC1(C)CC(=O)c2c(S(C)(=O)=O)sc(Br)c2C1,normalized growth,[1],0.951
same,normalized growth,[2],1.01
same,normalized growth,[3],0.995
same,normalized growth,[4],0.965
same,normalized growth,[5],0.988
same,normalized growth,[6],1.02
same,normalized growth,"locus YGR229C, strain SMI1, stronger effect = lower value",0.981
same,normalized growth,[7],0.921
same,normalized growth,[8],1.02
same,normalized growth,[9],1.03
same,normalized growth,[10],1.03
same,normalized growth,"locus YKL190W, strain CNB1, stronger effect = lower value",0.998
same,normalized growth,[11],0.91
same,normalized growth,[12],1.01
same,normalized growth,[13],0.881
same,normalized growth,[14],0.907
same,normalized growth,[15],0.977
same,normalized growth,[16],0.993
same,normalized growth,[17],0.983
same,normalized growth,[18],1.02
same,normalized growth,[19],0.98
same,normalized growth,[20],1
same,normalized growth,[21],1
same,normalized growth,[22],0.924
same,normalized growth,[23],0.954
same,normalized growth,[24],0.96
O=C(Nc1ccccc1SCc1cccc(C(F)(F)F)c1)c1c(F)cccc1Cl,normalized growth,[1],1
same,normalized growth,[2],1.03
same,normalized growth,[3],1
same,normalized growth,[4],1.01
same,normalized growth,[5],1.03
same,normalized growth,[6],1.02
same,normalized growth,[7],1.01
same,normalized growth,[8],0.998
same,normalized growth,"locus YJL187C, strain SWE1, stronger effect = lower value",1.02
same,normalized growth,[9],0.988
same,normalized growth,[10],0.998
same,normalized growth,[11],1.04
same,normalized growth,[12],1.01
same,normalized growth,[13],0.986
same,normalized growth,[14],0.984
same,normalized growth,[15],1
same,normalized growth,[16],1.02
same,normalized growth,[17],0.991
same,normalized growth,[18],1.02
same,normalized growth,[19],1.04
same,normalized growth,[20],1.02
same,normalized growth,[21],0.984
same,normalized growth,"locus YOL006C, strain TOP1, stronger effect = lower value",0.963
same,normalized growth,[22],1.02
same,normalized growth,[23],1.01
same,normalized growth,[24],0.942
N#CCC(=O)c1cccc(CSc2ccccc2Cl)c1,normalized growth,[25],0.896
same,normalized growth,[26],0.944
same,normalized growth,[27],0.954
same,normalized growth,[28],0.967
same,normalized growth,[29],0.971
same,normalized growth,[30],0.982
same,normalized growth,[31],0.972
same,normalized growth,[3],0.974
same,normalized growth,[32],0.966
same,normalized growth,[33],0.977
same,normalized growth,[34],0.617 (active)
same,normalized growth,[35],0.976
same,normalized growth,[36],0.987
same,normalized growth,[37],0.964
same,normalized growth,[38],0.417 (active)
same,normalized growth,[39],0.243 (active)
same,normalized growth,[40],0.639 (active)
same,normalized growth,[41],0.983
same,normalized growth,[42],0.982
same,normalized growth,[43],0.31 (active)
same,normalized growth,[44],0.965
same,normalized growth,[45],0.456 (active)
same,normalized growth,[46],0.473 (active)
same,normalized growth,[47],1.03
same,normalized growth,[7],0.114 (active)
same,normalized growth,[48],0.209 (active)
same,normalized growth,[49],0.293 (active)
same,normalized growth,[50],0.992
same,normalized growth,[51],0.968
same,normalized growth,[52],0.213 (active)
same,normalized growth,[53],1.04
same,normalized growth,[54],0.42 (active)
same,normalized growth,[55],0.987
same,normalized growth,[56],0.313 (active)
same,normalized growth,[57],0.353 (active)
same,normalized growth,[58],0.937
same,normalized growth,[59],0.59 (active)
same,normalized growth,[60],0.978
same,normalized growth,[61],0.529 (active)
same,normalized growth,[62],0.56 (active)
same,normalized growth,[63],0.512 (active)
same,normalized growth,[64],1
same,normalized growth,[65],0.405 (active)
same,normalized growth,[66],0.976
same,normalized growth,[67],0.812
same,normalized growth,[68],0.973
same,normalized growth,[69],0.319 (active)
same,normalized growth,[70],0.437 (active)
same,normalized growth,[71],0.584
same,normalized growth,[72],0.966
same,normalized growth,[73],0.961
same,normalized growth,[74],1.04
same,normalized growth,[75],0.382 (active)
same,normalized growth,[76],0.553 (active)
same,normalized growth,[77],0.504 (active)
same,normalized growth,[78],0.43 (active)
same,normalized growth,[79],0.969
same,normalized growth,[80],0.189 (active)
same,normalized growth,[81],0.21 (active)
same,normalized growth,[82],0.162 (active)
same,normalized growth,[83],0.966
same,normalized growth,[84],0.343 (active)
same,normalized growth,[85],0.972
same,normalized growth,[86],0.996
same,normalized growth,[87],0.968
same,normalized growth,[88],0.971
same,normalized growth,[89],0.973
CC(O)(CNCc1ccc(Cl)cc1)CSc1ccccc1Cl (stereo not given),normalized growth,[25],0.977
same,normalized growth,[26],0.984
same,normalized growth,[27],0.99
same,normalized growth,[28],0.975
same,normalized growth,[29],0.998
same,normalized growth,[30],0.992
same,normalized growth,[31],0.972
same,normalized growth,[3],0.985
same,normalized growth,[32],0.987
same,normalized growth,[33],0.994
same,normalized growth,[34],0.959
same,normalized growth,[35],1
same,normalized growth,[36],0.988
same,normalized growth,[37],0.98
same,normalized growth,[38],0.952
same,normalized growth,[39],0.862
same,normalized growth,[40],0.952
same,normalized growth,[41],0.99
same,normalized growth,"locus YFL029C, strain CAK1, stronger effect = lower value",0.962
same,normalized growth,[42],0.986
same,normalized growth,[43],0.9
same,normalized growth,[44],0.985
same,normalized growth,[45],0.927
same,normalized growth,[46],1.08
same,normalized growth,[47],0.796
same,normalized growth,[7],0.938
same,normalized growth,[48],1
same,normalized growth,[49],1.03
same,normalized growth,[50],1.02
same,normalized growth,[51],0.978
same,normalized growth,[52],1.02
same,normalized growth,[53],1
same,normalized growth,[54],0.973
same,normalized growth,[55],0.991
same,normalized growth,[56],0.875
same,normalized growth,[57],0.998
same,normalized growth,[58],0.98
same,normalized growth,[59],0.971
same,normalized growth,"locus YKL101W, strain HSL1, stronger effect = lower value",0.963
same,normalized growth,[60],0.985
same,normalized growth,[61],0.981
same,normalized growth,[62],1.07
same,normalized growth,[63],0.976
same,normalized growth,[64],0.963
same,normalized growth,[65],0.974
same,normalized growth,[66],0.982
same,normalized growth,[67],0.977
same,normalized growth,[68],0.99
same,normalized growth,[69],0.997
same,normalized growth,[70],0.991
same,normalized growth,"locus YNL161W, strain CBK1, stronger effect = lower value",0.991
same,normalized growth,[71],1.02
same,normalized growth,[72],0.994
same,normalized growth,[73],0.985
same,normalized growth,[74],0.897
same,normalized growth,"locus YOL078W, strain AVO1, stronger effect = lower value",0.99
same,normalized growth,[75],0.975
same,normalized growth,[76],0.964
same,normalized growth,[77],0.928
same,normalized growth,[78],1.02
same,normalized growth,[79],0.992
same,normalized growth,[80],0.955
same,normalized growth,[81],0.951
same,normalized growth,[82],0.923
same,normalized growth,[83],0.984
same,normalized growth,[84],1.01
same,normalized growth,[85],0.988
same,normalized growth,[86],1
same,normalized growth,[87],0.998
same,normalized growth,[88],1
same,normalized growth,[89],0.987
